From the supplement of paper PMC3334620
In all, about 33,000 sequences were measured (“E-score (-0.5 to 0.5)”: median about -8e-05, highest 2% from about 0.23 on). For the sample, the highest values were picked, then their nearest neighbours and some sequences at random.

The sequences below were run against T1, Nrg2 (UniProt P38082) (assay: PBM E-score (8-mer binding enrichment) (E-score (-0.5 to 0.5)); higher = stronger / more preferred TF binding). Details: protein concentration: 100 nM; construct: GST-full length.
T1 sequence: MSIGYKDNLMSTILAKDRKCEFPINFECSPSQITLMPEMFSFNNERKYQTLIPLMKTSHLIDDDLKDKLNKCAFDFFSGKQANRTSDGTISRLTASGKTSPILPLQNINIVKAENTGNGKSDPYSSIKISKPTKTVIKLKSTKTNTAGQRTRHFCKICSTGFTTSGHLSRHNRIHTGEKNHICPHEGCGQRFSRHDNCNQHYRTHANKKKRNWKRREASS
Procedure: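 Universal 'all 10-mer' protein binding microarrays (Agilent AMADID 015681) probed with GST-tagged S. cerevisiae TFs (full-length or DBD) made by in vitro transcription/translation (PURExpress), about 100-200 nM. Bound TF was detected with fluorescent anti-GST. Each ungapped 8-mer (which stands for itself and its reverse complement) is scored by the PBM enrichment score (E-score), a modified Wilcoxon-Mann-Whitney statistic from -0.5 to +0.5, computed with the Universal PBM Analysis Suite. Scale: above 0.35 generally sequence-specific binding.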

Row | Sequence | PBM E-score
1 | GGTGCAAC | -0.13
2 | ATATTATC | 0.0409
3 | ATCGATAC | 0.133
4 | CAGGTCTA | -0.0487
5 | ATTGCGCA | 0.143
6 | CCACTACA | 0.045
7 | ATCGAGCA | 0.0824
8 | TCAATGCA | -0.183
9 | CAGGGACG | 0.306
10 | AACACGAC | 0.0492
11 | CATGAACC | 0.233
12 | ACTTTCGC | -0.0735
13 | CTTCGTCC | -0.114
14 | CGCGCACC | 0.14
15 | TCCACCGA | -0.0753
16 | AGCCAGCG | -0.0673
17 | GTCAGGGA | 0.18
18 | ACTATTCG | 0.193
19 | GATATTAA | 0.147
20 | GTGAGCAA | -0.0485
21 | ACAGAGGA | 0.00257
22 | ATTTTCCG | 0.249
23 | GACTCACA | 0.0103
24 | CCGCCCTC | -0.112
25 | CACGGATA | 0.235
26 | AGCTTTAC | -0.26

Row | Sequence | PBM E-score
27 | GACATACA | 0.246
28 | ATGAGGTC | -0.142
29 | ATAATCGC | -0.0299
30 | GAGGGACA | 0.0412
31 | CCCAGGGA | 0.124
32 | ACGAAGCC | -0.0825
33 | ATAGATCG | 0.0393
34 | TGAATACA | 0.0782
35 | CAGGTCCA | 0.0188
36 | GTGCAGCA | -0.172
37 | GTAGTCTA | -0.118
38 | CATCGAGG | 0.0813
39 | AACGCGCG | 0.319
40 | AATTCGCA | 0.229
41 | AACCGCGA | 0.256
42 | TACCGCGA | 0.0041
43 | GTCCATGA | -0.237
44 | GCGAGTAA | 0.198
45 | AGGACTAA | -0.0768
46 | CGGCCGAA | 0.0577
47 | GTGGTCCA | 0.0422
48 | CTTGCAAG | 0.181
49 | CAGGGTAG | 0.303
50 | GTGTAGTA | -0.0167
51 | ACTCGCGA | 0.273
52 | CGATTCGA | 0.27

Row | Sequence | PBM E-score
53 | GACCCATA | 0.118
54 | AGCCTGGA | -0.0491
55 | ATTCCCAA | 0.0933
56 | CACGGGCA | -0.102
57 | GGCCGCCA | 0.0869
58 | CGCGCGGC | 0.296
59 | CGCTACTA | 0.234
60 | ACAAGAGA | 0.24
61 | GTCACGGA | -0.00114
62 | GAAGGACA | -0.00553
63 | GGTTCAAA | 0.0475
64 | ATCCCATA | -0.0872
65 | CCATAGTA | 0.0238
66 | GGAGAGGA | -0.215
67 | TAATACAA | 0.235
68 | ACGCGCAG | 0.025
69 | CCAAGAGA | -0.14
70 | ATAAATTC | 0.0818
71 | TTAACAAA | 0.094
72 | ACGGACCT | 0.17
73 | ATGCATCA | 0.229
74 | ATTCGTTG | 0.239
75 | ATATCCGA | 0.235
76 | CCCACCCA | 0.0597
77 | AGTCAAGG | -0.174
78 | GAAGGCAC | 0.0779

Row | Sequence | PBM E-score
79 | AGCGATCA | -0.156
80 | TATATCGA | 0.278
81 | CACCTCAG | -0.11
82 | CTGTAGGA | 0.0349
83 | AGGTAGAT | -0.104
84 | CCCCTCCC | -0.102
85 | GCATAGTA | 0.23
86 | GCCCCCAA | -0.331
87 | AACAAATT | 0.251
88 | ATAATCAA | 0.0599
89 | ATAATCCC | 0.24
90 | TCACTACA | 0.24
91 | AGGCTGAA | -0.0879
92 | GTCCTGGA | -0.261
93 | GGCCCCAA | -0.0979
94 | GAGCTCGA | 0.183
95 | CCCGCCAA | -0.175
96 | AATGCGAG | 0.107
97 | ACGCCTGG | -0.123
98 | AGAGCCCC | -0.139
99 | CGAAGACG | -0.0796
100 | CATGGCCA | -0.042
101 | CAATTTAC | 0.12
102 | GCTATCTA | -0.0754
103 | CCCCTGGC | 0.11
104 | GGTCTGAC | 0.0413

Row | Sequence | PBM E-score
105 | CGGGACCG | -0.0394
106 | CCCCTTGC | -0.0115
107 | GGCTAGCC | -0.297
108 | CCCGGAGA | -0.138
109 | CTTCTTGA | -0.0331
110 | ATTCATAG | 0.155
111 | AAACAATT | 0.137
112 | ATTCCACA | 0.243
113 | AATGAAGT | 0.23
114 | CATTGGCC | -0.0708
115 | ACTAGGAA | -0.094
116 | AGCGCACA | 0.137
117 | GTTAACTA | 0.273
118 | CAATGGAA | 0.131
119 | CTATATAG | 0.00641
120 | CATCTCAC | -0.0644
121 | ACGTCTTG | -0.0332
122 | ATTCGGGA | 0.0112
123 | GACCAGTA | -0.174
124 | ACCCCTGC | 0.066
125 | CAATCCAC | -0.0677
126 | GACTGGGA | -0.0261
127 | AATGAGGG | -0.00097
128 | CATCCACA | 0.0702
129 | CGCCCCAA | 0.261
130 | GGAACTCA | -0.0697

Row | Sequence | PBM E-score
131 | AATCGAAC | 0.169
132 | AAACAAAT | 0.235
133 | CATCTCAA | -0.0442
134 | TACCCCCA | -0.159
135 | CTGCGCGA | -0.0667
136 | AATTTCGA | 0.0453
137 | AAACTCTG | 0.102
138 | ATGTCCCA | -0.0945
139 | AACCCTGA | 0.385
140 | GCTCGAGA | -0.131
141 | GAAGCCTC | -0.146
142 | AGTTCGAG | 0.223
143 | AATGGAAG | 0.0112
144 | CCCCCTCA | -0.379
145 | ACCATCTC | 0.0848
146 | AGGGACGA | 0.248
147 | TATGTTAA | -0.127
148 | AAGCGCTC | 0.0396
149 | CTACTTGC | 0.141
150 | GCGTGAGA | 0.297
151 | TGTCCGAA | 0.143
152 | CGCGCGCC | 0.211
153 | ACGGTCCA | -0.162
154 | CTCATCCC | -0.234
155 | AAATAGAT | 0.27
156 | GGGGTTCA | 0.166

Row | Sequence | PBM E-score
157 | ATTAATGA | 0.235
158 | GAATATAA | 0.12
159 | CTCGGAAA | -0.0457
160 | TAGTATGA | 0.26
161 | AAGCTAAT | 0.11
162 | ATATAGTA | 0.155
163 | CCAACACG | 0.0552
164 | AGAGGACG | -0.0944
165 | TAGATACA | 0.0563
166 | AGACAGCT | 0.12
167 | AACCTTGC | -0.0724
168 | ACCGCATC | 0.159
169 | AATCAGGG | 0.0765
170 | CGCGCGTA | 0.133
171 | ATCTTGCA | 0.256
172 | ACGCGATA | 0.0412
173 | TCGGAACA | 0.313
174 | CACCTCCC | -0.294
175 | AAGCAGTC | -0.135
176 | AACCCTAG | 0.0468
177 | AAATTATG | 0.106
178 | CTAAACCA | -0.179
179 | CGCCGCTC | 0.0612
180 | GCCCTGAA | 0.22
181 | CACTTCGA | 0.0548
182 | AATCCCTA | 0.154

Row | Sequence | PBM E-score
183 | GCAACAGA | 0.0125
184 | CGAGATTA | 0.252
185 | CCTGGGTA | -0.159
186 | GAAATGAC | 0.249
187 | ATCAACCA | 0.0788
188 | GTCTACTA | 0.0788
189 | ATAAACCA | -0.0416
190 | ACAAAACA | 0.119
191 | CGAGCTCC | 0.12
192 | CAAATGAA | -0.0303
193 | AATTCGCG | 0.202
194 | ATTTATCG | 0.0781
195 | TCAGAGCA | -0.0393
196 | CGCTTTTA | -0.0218
197 | AAAAGTAG | 0.0358
198 | ATGAGCAA | 0.121
199 | GAGTAAGA | -0.0102
200 | CACAATAC | 0.173
201 | ATCTCGCG | 0.282
202 | CATGTTGA | 0.258
203 | CTGGCGCC | 0.281
204 | ATTATCGA | -0.00721
205 | CAACCCTA | 0.0574
206 | GGCCCTTA | 0.185
207 | GCGCGCCC | 0.0648
208 | CGGTGGCC | 0.0203

Row | Sequence | PBM E-score
209 | CATTGCAA | -0.00795
210 | AAGATCCC | 0.132
211 | CATGGTCC | 0.0356
212 | ACCAACAT | 0.0787
213 | GATTCAAC | 0.00265
214 | GCCTGACC | -0.0177
215 | GCAACCTA | 0.0294
216 | GCAGGGAC | 0.28
217 | CGTAGGAA | -0.0744
218 | AAGGGTCC | 0.439
219 | CAGGCGCA | -0.114
220 | ATGAGTAA | 0.0697
221 | GTAAATAC | -0.0746
222 | TGAACAAA | 0.244
223 | TAAGTGAA | 0.0844
224 | TGACATCA | 0.232
225 | GATGCAAA | 0.0177
226 | CTATCTAC | 0.00786
